Source: PubChem BioAssay (NCI)
About 79,000 compounds went through this panel and 15% of them were active in at least one assay; those are over-represented in the sample as a whole. Calls of active or inactive are those of the source. Rule as the data show it: active = growth inhibition above about 70%; inactive = the rest.

Legend:
[1] = NCI Yeast Anticancer Drug Screen. Data for the rad52 strain (AID 147);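 also: 0% = growth of vehicle-treated control cultures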; conditions: S. cerevisiae rad52 mutant growth inhibition, active compounds read high
Outline: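 Inhibition of yeast growth, referenced to vehicle controls, was the measured output for a strain with defective DNA damage repair.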

[2] = NCI Yeast Anticancer Drug Screen. Data for the wt1 strain (AID 149);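 also: 0% = growth of vehicle-treated wt1 cultures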; conditions: S. cerevisiae wt1 strain (SPY 50644) growth inhibition, active compounds read high
Outline: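 Yeast wt1 strain exposed to compounds; growth inhibition measured relative to vehicle-treated controls.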

[3] = NCI Yeast Anticancer Drug Screen. Data for the rad50EPP+ strain (AID 151);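 also: 0% = growth of vehicle-treated control cultures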; conditions: S. cerevisiae rad50 mutant strain, active compounds read high
Outline: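 Genetically defined yeast (rad50EPP+, DNA damage repair alteration) is grown with compound, and inhibition of growth is expressed relative to vehicle-treated controls.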

[4] = NCI Yeast Anticancer Drug Screen. Data for the rad50 strain (AID 155);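 also: 0% = growth of vehicle-only cultures of the same strain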; conditions: S. cerevisiae rad50 strain growth inhibition, active compounds read high
Outline: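 Yeast carrying a defined DNA repair defect were exposed to test compounds, and growth was compared with vehicle-treated controls to give percent inhibition.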

[5] = NCI Yeast Anticancer Drug Screen. Data for the mec2-1 strain (AID 157); conditions: S. cerevisiae mec2-1 strain, active compounds read high
Outline: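 Each compound was tested on mec2-1 yeast, a strain altered in DNA damage repair or cell cycle control. Growth inhibition is reported relative to vehicle.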

[6] = NCI Yeast Anticancer Drug Screen. Data for the rad14 strain (AID 159);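 also: 0% = growth of vehicle-treated control cultures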; conditions: S. cerevisiae rad14 strain growth inhibition, active compounds read high
Outline: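 Yeast cells carrying a defined DNA-repair defect were exposed to compounds, and growth inhibition was calculated relative to vehicle-treated control cultures.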

[7] = NCI Yeast Anticancer Drug Screen. Data for the sgs1 mgt1 strain (AID 161);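 also: 0% = growth of cultures given vehicle only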; conditions: S. cerevisiae sgs1 mgt1 strain, active compounds read high
Outline: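 Read-out: growth inhibition vs vehicle controls. Cells: mutant yeast strain deficient in DNA damage repair.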

[8] = NCI Yeast Anticancer Drug Screen. Data for the CLN2oe strain (AID 163);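 also: 0% = growth of vehicle-only control cultures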; conditions: S. cerevisiae CLN2oe strain, active compounds read high
Outline: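 First, the altered yeast strain was treated with each compound; second, its growth was measured; finally, inhibition was derived by comparison with vehicle controls.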

[9] = NCI Yeast Anticancer Drug Screen. Data for the cln2 rad14 strain (AID 165);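 also: 0% = growth equal to vehicle treated cultures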; conditions: S. cerevisiae cln2 rad14 strain, active compounds read high
Outline: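 Test compounds were added to cln2 rad14 yeast cultures; inhibition of growth was then determined by comparison with vehicle treatment.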

[10] = NCI Yeast Anticancer Drug Screen. Data for the bub3 strain (AID 167); conditions: S. cerevisiae bub3 mutant strain, active compounds read high
Outline: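 Compounds were applied to a genetically altered yeast strain carrying a cell-cycle control defect. Growth inhibition was scored against vehicle-treated controls.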

[11] = NCI Yeast Anticancer Drug Screen. Data for the wt2 strain (AID 169);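 also: 0% = growth of vehicle-treated yeast cultures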; conditions: S. cerevisiae wt2 strain growth inhibition, active compounds read high
Outline: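 The panel's yeast strains carry defined changes in DNA repair or cell cycle genes. Each strain is grown with compound, and growth loss is scored relative to vehicle.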

[12] = NCI Yeast Anticancer Drug Screen. Data for the mlh1 strain (AID 171);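 also: 0% = growth of vehicle-treated control cultures of the same strain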; conditions: S. cerevisiae mlh1 strain growth inhibition, active compounds read high
Outline: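 Inhibition values reflect reduced yeast growth in the presence of compound, referenced to vehicle controls, using a strain chosen for its alteration in DNA repair or cell cycle control.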

[13] = NCI Yeast Anticancer Drug Screen. Data for the sgs1 strain (AID 173);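 also: 0% = growth of vehicle-only control cultures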; conditions: S. cerevisiae sgs1 mutant, active compounds read high
Outline: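 Vehicle-treated cultures served as reference for growth inhibition of a yeast strain altered in DNA damage repair or cell cycle control after compound exposure.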

[14] = NCI Yeast Anticancer Drug Screen. Data for the rad18 strain (AID 177); conditions: S. cerevisiae rad18 mutant growth inhibition, active compounds read high
Outline: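 Steps: expose repair-mutant yeast to compound; measure growth; express as inhibition relative to vehicle control.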

[15] = at 5.0 µM (retest, dose inferred, filed as 0.5)
[16] = at 50.0 µM (retest, dose inferred, filed as 5.0)

Measured: growth inhibition

Cc1ccc(N=Nc2ccc(O)c(C)c2)cc1
inactive: [1]; at 1.2 µM 6% | [1]; at 3.7 µM 10% | [2]; at 1.2 µM 5% | [2]; at 3.7 µM -2% | [3]; at 1.2 µM 20% | [3]; at 3.7 µM 39% | [3]; at 11.0 µM 53% | [4]; at 1.2 µM 9% | [4]; at 3.7 µM 18% | [4]; [15] 38% | [4]; [16] 56% | [5]; at 1.2 µM 10% | [5]; at 3.7 µM 11% | [5]; [15] 52% | [5]; [16] 66% | [6]; at 1.2 µM 4% | [6]; at 3.7 µM -7% | [6]; at 11.0 µM 68% | [7]; [15] -16% | [8]; at 1.2 µM -2% | [8]; at 3.7 µM -18% | [9]; [15] 32% | [10]; at 1.2 µM -6% | [10]; at 3.7 µM -7% | [10]; [15] 2% | [11]; at 1.2 µM 5% | [11]; at 3.7 µM 14% | [12]; at 1.2 µM 19% | [12]; at 3.7 µM 10% | [13]; at 1.2 µM 28% | [13]; at 3.7 µM 26% | [14]; at 1.2 µM 27% | [14]; at 3.7 µM 27%
active: [1]; at 11.0 µM 88% | [1]; at 33.0 µM 98% | [1]; at 100.0 µM 87% | [2]; at 11.0 µM 92% | [2]; at 33.0 µM 98% | [2]; at 100.0 µM 85% | [3]; at 33.0 µM 96% | [3]; at 100.0 µM 82% | [4]; at 11.0 µM 95% | [4]; at 33.0 µM 98% | [4]; at 50.0 µM 91.2% | [4]; at 100.0 µM 94% | [5]; at 11.0 µM 80% | [5]; at 33.0 µM 97% | [5]; at 50.0 µM 92.5% | [5]; at 100.0 µM 79% | [6]; at 33.0 µM 96% | [6]; at 100.0 µM 89% | [7]; [16] 91% | [7]; at 50.0 µM 92.5% | [8]; at 11.0 µM 97% | [8]; at 33.0 µM 97% | [8]; at 100.0 µM 78% | [9]; [16] 94% | [9]; at 50.0 µM 92.2% | [10]; at 11.0 µM 95% | [10]; at 33.0 µM 97% | [10]; [16] 95% | [10]; at 50.0 µM 91.3% | [10]; at 100.0 µM 84% | [11]; at 11.0 µM 91% | [11]; at 33.0 µM 98% | [11]; at 100.0 µM 79% | [12]; at 11.0 µM 91% | [12]; at 33.0 µM 97% | [12]; at 100.0 µM 80% | [13]; at 11.0 µM 90% | [13]; at 33.0 µM 98% | [13]; at 100.0 µM 85% | [14]; at 11.0 µM 89% | [14]; at 33.0 µM 98% | [14]; at 100.0 µM 91%
